Assay outcomes as filed in PubChem BioAssay.
Caspase-7 inhib – qHTS Assay for Allosteric/Competitive Inhibitors of Caspase-7 | P55210 | recombinant caspase-7, Ac-DEVD-AFC fluorescence rate | Potency, µM (titrated, usually from 57.5 µM), inactives show top-dose activity change, negative = inhibition, hits mostly inhibitors | hit rate 0.02% among 75,000 | AID 889, 2007; active = well fitted inhibition curve with a large enough effect in the main read-out, with a control signal flat, not every such curve was filed as active; inconclusive = small, poorly fitted or top-dose-only effect, or a change in a side signal; also: % of control where 0% means no effect
ALOX15B inhib – qHTS Assay for Inhibitors of 15-hLO-2 (15-human lipoxygenase 2); Polyunsaturated fatty acid lipoxygenase ALOX15B (Homo sapiens), O15296; purified 15hLO-2, xylenol orange hydroperoxide absorbance; Potency, µM (top dose mostly 57.1 µM), for inactives: top-dose activity change, negative = inhibition, hits mostly inhibitors; hit rate 0.56% among 110,000; also: % is scaled to controls: 0 for no effect and ±100 for the full control effect; nearly all actives have a fitted effect of over 60% in size
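Purified human 15hLO-2 (50 nM) preincubated 15 min with compound, then 45 uM arachidonic acid for 90 min at RT in 25 mM Hepes pH 7.5, 0.01% Triton X-100. Hydroperoxide detected by Fe-xylenol orange; 573/405 nm absorbance ratio.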
Casp1 inh – qHTS Assay for Allosteric/Competitive Inhibitors of Caspase-1; AID 900, 2007; hit rate 0.03% among 75,000; Caspase-1 enzyme, Ac-WEHD-AFC fluorogenic rate; Potency, µM (titrated, usually from 57.5 µM), inactives show top-dose activity change, negative = inhibition, usual class: inhibitors;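 also: plate controls were vehicle for no effect and no substrate for full effect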
ALOX15 inhib – qHTS Assay for Inhibitors of 15-hLO (15-human lipoxygenase); hit rate 1.4% among 74,000; Polyunsaturated fatty acid lipoxygenase ALOX15 (Homo sapiens), P16050; purified 15hLO-1, xylenol orange hydroperoxide absorbance; Potency, µM (top dose mostly 57.1 µM), for the others: at the top dose activity change, negative = inhibition, actives largely listed as inhibitors; also: % is scaled to controls: 0 for no effect and ±100 for the full control effect; nearly all actives have a fitted effect of over 55% in size
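Inhibition is scored from a chromogenic endpoint. After 15 min enzyme-compound contact, arachidonic acid (50 uM final) reacts 6 min with 40 nM 15hLO-1 at room temperature, then Fe-XO reagent is added for 30 min and absorbance ratio recorded.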
Hsp90 Hop PPI – qHTS Assay for Disrupters of an Hsp90 Co-Chaperone Interaction. AID 595, 2007. Potency, µM (top dose mostly 57 µM), for the others: at the top dose activity change, negative = inhibition. hit rate 0.44% among 71,000. AlphaScreen TPR2A-His6 binding biotin-Hsp90 C-terminal peptide. Hsp90 C-terminal peptide / TPR2A (Hop) interaction, human; active = well fitted curve in either direction with a large enough effect; inconclusive = small, poorly fitted or top-dose-only effect, or another doubt; also: % is scaled to controls: 0 for no effect and ±100 for the full control effect
Tau fil binding – qHTS Assay for Tau Filament Binding; Microtubule-associated protein tau (Homo sapiens), P10636; recombinant tau filaments, thioflavin S fluorescence, 15 h; filaments grown with octadecylsulfate alongside compound; Potency, µM (top dose mostly 57.1 µM), for inactives: at the top dose activity change, negative = inhibition; hit rate 2% among 71,000; AID 596, 2007;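 also: % is scaled to controls: 0 for no effect and ±100 for the full control effect; actives lower thioflavin S fluorescence by blocking filaments or displacing dye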
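Tau 2 uM in ThS buffer dispensed; compound added; 60 uM ODS added (finals 1 uM tau, 30 uM ODS); 15 h 37 C; fluor ex450/em510.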
* = called active by the depositor; u = inconclusive; x = no result given; [ ] = dose if it differs, or a comment. Hits are enriched below; roughly 2.4% of the tested compounds scored in any of these assays. Unless noted, calls follow the shape of the dose curve; as a rule, active = well fitted curve in the direction sought with a large enough effect; inconclusive = small, poorly fitted or top-dose-only effect, or another doubt; inactive = no such curve, though single readings can be large; an effect the other way counts as inactive or inconclusive. Potency is read from the fitted curve at half-maximal effect.

SMILES	Caspase-7 inhib	ALOX15B inhib	Casp1 inh	ALOX15 inhib	Hsp90 Hop PPI	Tau fil binding
CCN1CC2([N+](=O)[O-])C=CC(=O)C([N+](=O)[O-])(C1)C2CC(=O)c1ccccc1 (stereo not drawn)	x	-11%	x	x	x	x
O=C(COC(=O)c1ccccn1)Nc1ccccc1Cl	-2%	3%	-2%	1%	-29%	-9%
CC(C)C1C(C#N)=C(N)SC(N)=C1C#N	-2%	-5%	-1%	u	-1%[11 µM]	18%[11.4 µM]
FC(F)(F)c1cc(CN2CC3(CCNCC3)C2)cc(C(F)(F)F)c1	-1%	68%	-5%	3%	-2%	13µM*
CC1=CC2=C(OC1N(C)C)c1cccc3cccc(c13)C2=O (stereo not drawn)	-24%	-14%	u	7.9µM*	-28%	14%
COc1ccc2[nH]cc(CCNc3ccnc(-c4ccc5c(c4)OCO5)n3)c2c1	-4%	2%	-3%	u	u	u
Cc1cc(C)c2nc3s/c(=C/c4ccc5c(c4)n(C)c(=O)n5C)c(=O)n3c2c1	-3%	5%[2.29 µM]	-1%	-5%	-2%	25µM*
CNc1ccccc1C(C)(C)c1cc(-c2ccco2)n[nH]1	-27%	-3%	u	u	u	32µM*
CCN1CCc2c(sc(NC(=O)c3ccc(S(=O)(=O)N4CCOCC4)cc3)c2C(=O)OC)C1	-3%	30%	-4%	-2%	-2%	20%
CCn1cnc2c1c(=O)n(Cc1csc(-c3ccccc3)n1)c(=O)n2Cc1ccccc1	-4%	-5%	-3%	10%	-1%	18%
CC(C)CN(C(=O)c1ccc(=O)n(C)n1)c1nc2ccccc2s1	-3%	2%	-1%	-25%	u	25µM*
CN(C)CC(=O)c1c[nH]c2ccccc12	x	2%	x	x	x	x
O=C1c2ccccc2C(=O)N1CCCSc1nc2ccccc2o1	-1%	-4%	-2%	-11%[11.4 µM]	u	4µM*
CCOC(=O)c1cnc2cc(-c3ccc(C(C)(C)C)cc3)nn2c1N	x	13%	x	x	x	x
COc1ccc(S(=O)(=O)N2CCCC(C(=O)O)C2)cc1Cl (stereo not drawn)	0%	3%	1%	8%	1%	9%
O=C(Nc1ccc2c(c1)OCO2)C1CCN(S(=O)(=O)c2cccs2)CC1	-5%	-1%	-3%	-3%	-26%	13µM*
O=C(Nc1cccc(Cl)c1)Nc1ccc2c(c1)OCO2	-4%	-4%	-1%	-15%	-13%	13µM*
COc1ccc(OC)c(C2CC(=O)N3CN(c4ccccc4F)CSC3=C2C#N)c1 (stereo not drawn)	-1%	32µM*	0%	u	-5%[2.3 µM]	-8%
Cc1cccc2cc3c(N)c(C(=O)N4CCOCC4)sc3nc12	-9%	x	-5%	u	1%	-25%
N#Cc1c2ncn(CC(=O)c3ccc(Br)cc3)c(=O)c2c2n1CCC2	0%	-3%	2%	-10%	-2%	84%
COCCCN1C(=O)c2[nH]nc(-c3ccccc3O)c2C1c1cccc(Cl)c1 (stereo not drawn)	-2%	-15%	-3%	-19%	-3%	20%
O=C(NC1CCN(Cc2ccccc2)CC1)C1CCCN(S(=O)(=O)c2cccc3nonc23)C1 (stereo not drawn)	-2%	15%	-3%	-20%	-5%	16µM*
CCNc1ncc2nc(-c3ccc(OC)cc3)c(=O)n(C[C@H]3CCCO3)c2n1	u	-14%	x	4%	-6%	57%
O=C(c1ccco1)N1CCN(C(=O)c2cc(-c3ccccn3)nc3ccc(Cl)cc23)CC1	-18%	9%	-7%	u	-28%	10µM*
Cc1ccc2[nH]c(-c3cccc(N)c3)cc2c1	-3%	-9%	-2%	-21%	-28%	10µM*
SMILES	Caspase-7 inhib	ALOX15B inhib	Casp1 inh	ALOX15 inhib	Hsp90 Hop PPI	Tau fil binding
Oc1ccc(-c2csc(-c3ccccc3)n2)cc1O	x	4µM*	x	x	x	x
CCCCCCCCCCCCCCCCCCc1ccc(C(=O)/C=C\C(=O)O)cc1	1%	4%	4%	-7%[25.6 µM]	0%	-75%
Nc1c(C(=O)NCc2ccco2)sc2nc3c(cc12)C(=O)CCC3	-15%	5%[2.29 µM]	-1%	u	-10%	20µM*
Cn1c(C(=O)Nc2ccc3c(c2)OCO3)cc2sccc21	-2%	-11%	1%	-26%	-16%	13µM*
CCOC(=O)c1cc(C#N)c(N)nc1C	-2%	-1%	0%	5%	-4%	-8%
COCCn1c(=O)c(-c2ccc(F)cc2)nc2cnc(Oc3cccc(Cl)c3)nc21	-12%	-5%	-8%	-9%	-3%	-8%
COc1ccc(-c2cc3nc(C)c(CCC(=O)NCc4ccco4)c(C)n3n2)c(OC)c1	0%	x	-1%	-3%	-2%	26%
CCCC(=O)N(c1ccc2oc(=O)sc2c1)S(=O)(=O)c1ccccc1	0%	3%[2.29 µM]	0%	25µM*	-11%	-13%
CC(C)C(NC(=O)C1CCCCC1)C(=O)NCc1ccccn1 (stereo not drawn)	3%	-1%	1%	7%	1%	6%
COc1cc(OC)cc(C(=O)NCCNC(=O)c2ccccc2)c1	0%	8%	1%	3%	-5%	6%
Cc1nc2cnc(N3CCNCC3)nc2n(Cc2cccs2)c1=O	-6%	10%	-2%	7%	-7%	-6%
O=C(O)[C@H]1CCCC[C@@H]1c1c2ccc(=O)c(O)c-2oc2c(O)c(O)ccc12	-17%[11.5 µM]	u	0%[11.5 µM]	u	u	4µM*
CN(C)c1ccc(-c2ccc3ncnc(N4CCNCC4)c3c2)cc1	-4%	15%	-6%	-1%	-6%	13µM*
COc1ccc(CC(=O)c2ccc(O)cc2O)cc1	-2%	-22%	1%	-13%	x	x
COc1ccc(-c2oc(/N=C/N3CCOCC3)c(C#N)c2-c2ccc(OC)cc2)cc1	1%	-13%	-6%	-30%	-20%	1µM*
CC1CN(Cc2nc3c(c(=O)n(C)c(=O)n3C)n2CC(=O)c2ccccc2)CC(C)O1 (stereo not drawn)	-2%	x	-3%	7%	-7%	0%
O=C(Nc1nc(-c2ccco2)c(-c2ccco2)s1)C1CC(=O)N(c2ccc3c(c2)OCCO3)C1 (stereo not drawn)	-28%	u	u	2.5µM*	u	63%
CCc1ccc(C(=O)CSC2=C(C#N)C(c3ccco3)C(C(C)=O)=C(C)N2)cc1 (stereo not drawn)	u	-28%	x	10µM*	28%	161%
COc1nc(Nc2ccc(O)cc2)nc(OC(C(F)(F)F)C(F)(F)F)n1	1%	-4%	-1%	25µM*	6%	-11%
O=C(NC(=S)Nc1ccccc1N1CCCC1)c1ccc(-c2cccc([N+](=O)[O-])c2)o1	x	7.9µM*	x	x	x	x
COc1ccc(NC(=O)c2ccc(Br)o2)cc1	x	12%[0.0915 µM]	x	x	x	x
